Inconclusive results are not listed. Entries that show only a call come without a potency. A number with no mark means an inactive call. Calls of active or inactive are those of the source. The call rests on the fitted dose curve; in most records, active means well fitted curve in the direction sought with a large enough effect in the repeat runs; inconclusive means weak or mixed curves; inactive means no such curve, though single readings can be large; an effect the other way counts as inactive or inconclusive.

A short description of one experiment: qHTS RealTime-Glo MT Cell Viability Assay in HEK293 cells - 16 hour (AID 1224872). Further: top concentration of the series differs between compounds; nearly all actives have a fitted effect of over 50% in size. As to conditions: RealTime-Glo luminescence; series mostly up to 76.8 µM. The method, boiled down: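 HEK293 cells were seeded at 600 cells/well together with NanoLuc luciferase and cell-permeant prosubstrate, preincubated 5 h at 37 C/5% CO2, then given compound in DMSO by pintool. Luminescence from viable-cell prosubstrate reduction was read repeatedly over 40 h.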
A general note: In qHTS, concentration-response curves come from the screen itself.
With `Cc1ccc(C(=O)c2ccc(CC(=O)O)n2C)cc1`, the Potency result was “inactive”.
On to `CCOC(=O)COc1cc(-n2ncc(C(F)(F)F)c(C)c2=O)c(F)cc1Cl`, for which the Potency entry is “inactive”.
Same read-out and setting: then `NC(=O)N1c2ccccc2CC(=O)c2ccccc21`, with “inactive”; and `CC(CC=O)CC(C)(C)C` (stereo not drawn), with “inactive”; and `Cc1c(N)c(=O)n(-c2ccccc2)n1C`, with “inactive”.

The next experiment is described as follows: qHTS RealTime-Glo MT Cell Viability Assay in HepG2 cells - 8 hour (AID 1224873). Further: nearly all actives have a fitted effect of over 55% in size. As to conditions: RealTime-Glo luminescence; series mostly up to 76.8 µM. In outline: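 HepG2 cells (600/well) mixed with RealTime-Glo MT reagent, settled 5 h at 37 C/5% CO2 before compound addition. Nonlytic NanoLuc luminescence from viable-cell prosubstrate reduction read repeatedly during 40 h treatment at 37 C.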
`Cc1cc(C)c(N=Nc2c(O)c(S(=O)(=O)O)cc3cc(S(=O)(=O)O)ccc23)cc1C`: the viability change, negative = cytotoxic is 5.41% [at 6.97 µM].
`c1ccc(CCc2ccccc2)cc1`: the outcome was inactive.
In the case of `COc1cc2c(cc1OC)-c1cc3ccc(OC)c(OC)c3c[n+]1CC2`, the call was inactive.
In the case of `CC1OC1C1CCC2(C)OC2C1` (stereo not drawn), the compound was called inactive.
In the case of `C=COCC1CCC(COC=C)CC1` (stereo not drawn), the call was inactive.
`CC(C)CC(C)(N)C#N` (stereo not drawn): the outcome was inactive.
Regarding `NCCCC[C@H](N[C@@H](CCc1ccccc1)C(=O)O)C(=O)N1CCC[C@H]1C(=O)O`, the compound was classed as inactive.
For the compound `CNCCO`, the outcome was inactive.
Consider `CCCCS(=O)(=O)N[C@@H](Cc1ccc(OCCCCC2CCNCC2)cc1)C(=O)O`, for which the compound was classed as inactive.
On to `Cc1cccc(C)c1NC(=O)CC12CCCN1CCC2`, for which the compound was called inactive.
As for `CCN[C@@H]1C[C@H](N)[C@@H](OC2OC(CN)=CCC2N)[C@H](O)[C@H]1O[C@H]1OC[C@](C)(O)[C@H](NC)[C@H]1O` (stereo partly drawn), the viability change, negative = cytotoxic was 0.243% [at 0.29 µM].
As for `O=S(=O)(O)c1cccc2c(S(=O)(=O)O)cccc12`, the call was inactive.
For the compound `COc1ccnc(CS(=O)c2nc3cc(OC(F)F)ccc3[nH]2)c1OC` (stereo not drawn), the result was inactive.
The same measure, in the same setting: then `CC[N+](CC)(CC)CCOc1cccc(OCC[N+](CC)(CC)CC)c1OCC[N+](CC)(CC)CC`, with “inactive”; and `C1CCC2=NCCCN2CC1`, with “inactive”.
In the case of `CCCCCCCCCC[N+](C)(C)[O-]`, the call was inactive.
For `CCOc1ccccc1OCC`, the result was inactive.
With `C=C(C)C(=O)OCCOCCOCCOCCOC(=O)C(=C)C`, the call was inactive.
Turning to `C[N+](C)(CCOc1ccccc1)Cc1cccs1`, the result was inactive.
On the same count and under the same terms, then `CCOC(=O)C1=NOC(c2ccccc2)(c2ccccc2)C1`, with “inactive”.
As to `CCCn1cc[n+](C)c1C`, the call was inactive.
Turning to `O=C(O)c1cn(C2CC2)c2cc(N3CCNCC3)c(F)cc2c1=O`, the call was inactive.
In the case of `NC(CCC(=O)O)C(=O)O` (stereo not drawn), the outcome was inactive.
Regarding `CCN[C@H]1C[C@H](C)S(=O)(=O)c2sc(S(N)(=O)=O)cc21`, the call was inactive.
Consider `Nc1ccn([C@@H]2O[C@H](CO)[C@@H](O)C2(F)F)c(=O)n1`, for which the call was inactive.
The same measure, in the same setting: then `O=C1CCCCCCCCCCCCCCO1`, with “inactive”.
Same read-out and setting: then `CC(=O)O[C@@]12CO[C@@H]1C[C@H](O)[C@@]1(C)C(=O)[C@H](O)C3=C(C)[C@@H](OC(=O)[C@H](O)[C@@H](NC(=O)OC(C)(C)C)c4ccccc4)C[C@@](O)([C@@H](OC(=O)c4ccccc4)[C@H]21)C3(C)C`, with “inactive”.
Still for that read-out and setting: then `CC(=O)c1ccc2ccccc2c1`, with “inactive”; and `Cc1ccc(C(=O)c2ccc(CC(=O)O)n2C)cc1`, with “inactive”; and `CCOC(=O)COc1cc(-n2ncc(C(F)(F)F)c(C)c2=O)c(F)cc1Cl`, with “inactive”.
Consider `COC(=O)Nc1ccc(Cl)c(Cl)c1`, for which the call was inactive.
Turning to `NC(=O)N1c2ccccc2CC(=O)c2ccccc21`, the outcome was inactive.
As to `CC(CC=O)CC(C)(C)C` (stereo not drawn), the compound was called inactive.
Same read-out and setting: then `CC1=C(C/C=C(\C)CCC[C@H](C)CCC[C@H](C)CCCC(C)C)C(=O)c2ccccc2C1=O`, with “inactive”; and `Cc1c(N)c(=O)n(-c2ccccc2)n1C`, with “inactive”.

Another experiment can be described thus: qHTS RealTime-Glo MT Cell Viability Assay in HEK293 cells - 40 hour (AID 1224874). Further: nearly all actives have a fitted effect of over 50% in size. Further: potency means the concentration at half of the fitted maximal effect. As to conditions: RealTime-Glo luminescence; max response: active compounds read low. In outline:
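HEK293 + NanoLuc + prosubstrate, 600 cells/well; 5 h, 37 C/5% CO2; compound 23 nL in DMSO by pintool; 37 C; luminescence read at 0, 8, 16, 24, 32 and 40 h time points.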
For `c1ccc(CCc2ccccc2)cc1`, the max response is -4.4%.
With `COc1cc2c(cc1OC)-c1cc3ccc(OC)c(OC)c3c[n+]1CC2`, the Potency was 44.1 µM (active).
Take `CC1OC1C1CCC2(C)OC2C1` (stereo not drawn): the max response was 1.23%.
For `C=COCC1CCC(COC=C)CC1` (stereo not drawn), the max response is -3.6%.
In the case of `CC(C)CC(C)(N)C#N` (stereo not drawn), the max response was 5.01%.
Same read-out and setting: then `CCCCS(=O)(=O)N[C@@H](Cc1ccc(OCCCCC2CCNCC2)cc1)C(=O)O`, with -0.348%.
As for `Cc1cccc(C)c1NC(=O)CC12CCCN1CCC2`, the max response was 5.91%.
On to `CCN[C@@H]1C[C@H](N)[C@@H](OC2OC(CN)=CCC2N)[C@H](O)[C@H]1O[C@H]1OC[C@](C)(O)[C@H](NC)[C@H]1O` (stereo partly drawn), for which the max response is 5.87%.
For the compound `CC[N+](CC)(CC)CCOc1cccc(OCC[N+](CC)(CC)CC)c1OCC[N+](CC)(CC)CC`, the max response was 2.7%.
Still for that read-out and setting: then `C1CCC2=NCCCN2CC1`, with 20.2%; and `CCCCCCCCCC[N+](C)(C)[O-]`, with -6.97%.
As for `CCOc1ccccc1OCC`, the max response was 5.1%.
On to `C[N+](C)(CCOc1ccccc1)Cc1cccs1`, for which the max response was 6.59%.
Consider `CCOC(=O)C1=NOC(c2ccccc2)(c2ccccc2)C1`, for which the max response was 3.23%.
The same measure, in the same setting: then `CCCn1cc[n+](C)c1C`, with 0.77%; and `NC(CCC(=O)O)C(=O)O` (stereo not drawn), with 16.4%.
Turning to `CCN[C@H]1C[C@H](C)S(=O)(=O)c2sc(S(N)(=O)=O)cc21`, the max response was -0.522%.
On to `Nc1ccn([C@@H]2O[C@H](CO)[C@@H](O)C2(F)F)c(=O)n1`, for which the Potency was 0.756 µM (active).
Consider `O=C1CCCCCCCCCCCCCCO1`, for which the max response was 0.109%.
In the case of `CC(=O)O[C@@]12CO[C@@H]1C[C@H](O)[C@@]1(C)C(=O)[C@H](O)C3=C(C)[C@@H](OC(=O)[C@H](O)[C@@H](NC(=O)OC(C)(C)C)c4ccccc4)C[C@@](O)([C@@H](OC(=O)c4ccccc4)[C@H]21)C3(C)C`, the Potency is 0.0338 µM (active).
`CC(=O)c1ccc2ccccc2c1`: the max response is 8.54%.
The same measure, in the same setting: then `Cc1ccc(C(=O)c2ccc(CC(=O)O)n2C)cc1`, with 1.68%.
Regarding `COC(=O)C1=C(C)NC(C)=C(C(=O)OC(C)C)C1c1cccc2nonc12` (stereo not drawn), the Potency is 16.9 µM (active).
Regarding `CCOC(=O)COc1cc(-n2ncc(C(F)(F)F)c(C)c2=O)c(F)cc1Cl`, the max response is -4.34%.
Take `COC(=O)Nc1ccc(Cl)c(Cl)c1`: the max response is -27.2%.
As to `NC(=O)N1c2ccccc2CC(=O)c2ccccc21`, the max response was 2.12%.
`CC(CC=O)CC(C)(C)C` (stereo not drawn): the max response was -0.119%.
Regarding `Cc1c(N)c(=O)n(-c2ccccc2)n1C`, the max response is -5.41%.

The values are drawn from PubChem BioAssay (Tox21).
